Reference: PubChem BioAssay
Several values for one entry are separate records, joined by “and”; a condition that tells them apart may be missing. Equal entries are not always repeated. For some of these results: Measured potencies and affinities stand elsewhere. Activity calls are given as the source filed them.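 The calls were made as follows, unless noted: active = compounds whose cell count with miR-34 switched on is under 0.7 times the count with it off; inactive = the rest.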

Key:
[1] = differential killing of epithelial or mesenchymal cells, primary screen, imaging, PC-3E GFP, TEM4-18 mCherry, co-culture (AID 1345086;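 active = compounds killing one labelled cell type while sparing the other, by normalised counts and ratio limits, not self-fluorescent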;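 as to all read-outs here: cells exposed to compound for 72 h before imaging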;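 as to red/green cell ratio (normalised): normalised mesenchymal count divided by normalised epithelial count so high means epithelial killing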); details: imaging cell counts, at 1 µM; for red/green cell ratio (normalised): actives lie on both sides, counts scaled to control wells, 1 = unselective
[2] = sensitizers of A549 cells to miR-34 induction, primary screen, imaging, A549 dox-inducible miR-34, nuclei and caspase counts (AID 1347080); details: A549 miR-34 inducible, Hoechst nuclei count, 48 h
[3] = survival rescue of mitochondrial mutant cells in low glucose, primary screen, MELAS cybrids, Rieske KO mouse fibroblasts, CellTiter-Glo (AID 1508586;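 active = mean z-score across replicates of 1.96 or higher in either the MELAS or the Rieske mutant cell line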;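 also: z relative to plate mean and SD of compound and empty wells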)
[4] = molecular target: NAD(+) hydrolase SARM1 (Homo sapiens) (UniProt Q6SZW1); assay: SARM1 TIR NADase inhibitors, cell lysate, NAD-Glo luminescence (AID 1508614;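 active = compound whose remaining NAD level is above about 45 nM, limit read from the data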;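 also: higher remaining NAD means stronger inhibition of SARM1 NADase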); details: SAM-TIR HEK293T lysate NADase, at 1 µM, stronger effect = higher value
[5] = polyglutamine-triggered caspase-3 activation inhibitors, cell-based (AID 1583); details: polyglutamine-induced caspase-3 activation, cell assay; stronger effect = higher value;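 tested at 10 µM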
[6] = suppressors of polyQ aggregation in yeast, 75Q-TubU reporter (AID 1593); details: Yeast 75Q polyglutamine aggregation reporter
[7] = rescue of polyQ-huntingtin neuronal dysfunction in worms, whole organism, C. elegans mechanosensory neurons, N-terminal huntingtin (AID 1599); details: touch response, stronger effect = higher value
[8] = inhibitors of mitochondrial cytochrome c release, biochemical, purified mitochondria (AID 1603); details: stronger effect = lower value;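 also: mouse liver mitochondria challenged with calcium chloride; signal normalized to the plate average as 100%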
[9] = inhibitors of polyQ protein aggregation (AID 1604); details: polyglutamine-induced protein aggregation inhibition assay; stronger effect = higher value; tested at 2.5 µM
[10] = enhancers of glutamate uptake in motor neurons, MN-1 cell line (AID 1612); details: MN-1 motor neuron cells, stronger effect = higher value;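 also: tested at 1 µM final; 0% = mean of DMSO vehicle wells on each plate; positive means more glutamate uptake than control and negative means less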
[11] = reducers of polyQ inclusions in PC12 cells, cell-based, NGF-treated PC12, GFPQ80 (AID 1614); details: PC12 NGF-treated GFP-polyQ80 inclusion reduction;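 also: lower means fewer inclusions and 0 means no inclusions at all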
[12] = suppressors of polyglutamine aggregation in yeast, 75Q-TubH (AID 1616); details: S. cerevisiae 75Q-TubH polyglutamine aggregation suppression; stronger effect = higher value
[13] = liver-stage malaria parasite growth inhibition, primary screen, cell-based, HepG2, luciferase luminescence, HepG2 viability (AID 624349; in the data active = parasite load remaining mostly below about 12%, no sharp cut-off; inactive = mostly above about 10%;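 also: 100% = mean of DMSO negative control wells on the same plate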); details: P. berghei liver stage in HepG2, luciferase luminescence, concentration not given here; parasite load remaining: stronger effect = lower value; viability: measured here: HepG2 viability without parasites
[14] = molecular target: Mitogen-activated protein kinase 7 (Homo sapiens) (UniProt Q13164); assay: ERK5 transactivation activators in reporter cells, primary screen, cell-based, HTS (AID 1508626;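 active = luciferase signal above three times the same-plate solvent-only control wells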;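 also: luciferase driven by Gal4-ERK5 fusion binding five Gal4 sites before minimal TATA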); details: HeLa Gal4-ERK5 transactivation, 18 h, at 5 µM, stronger effect = higher value
[15] = viability rescue of complex I mutant cybrids, primary screen, cell-based, galactose medium, ATP luminescence (AID 1645843;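 active = z-score of at least 1.8 in each of two replicates, scored against plate mean and spread of sample wells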;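 also: positive z means more ATP and so rescue of galactose-driven cybrid death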); details: complex I mutant cybrid cells, 72 h, stronger effect = higher value
[16] = hESC survival regulators, cell-based (AID 493140; call rule not given here;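 also: cells exposed to compounds for four days before counting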); details: human embryonic stem cell survival screen; stronger effect = higher value
[17] = measured here: epithelial PC-3E GFP cell survival
[18] = measured here: mesenchymal TEM4-18 mCherry cell survival
[19] = stronger effect = lower value, cell number ratio, induced over uninduced
[20] = measured here: relative caspase fold change +Dox/-Dox
[21] = measured here: total cells with miR-34 induction, stronger effect = lower value
[22] = measured here: total cells without miR-34 induction
[23] = MELAS cybrid survival, CellTiter-Glo 48 h, stronger effect = higher value
[24] = Rieske KO mouse fibroblast survival, CellTiter-Glo 72 h

Chain of NAD(+) hydrolase SARM1 (Homo sapiens) (Q6SZW1 whole entry, looked up): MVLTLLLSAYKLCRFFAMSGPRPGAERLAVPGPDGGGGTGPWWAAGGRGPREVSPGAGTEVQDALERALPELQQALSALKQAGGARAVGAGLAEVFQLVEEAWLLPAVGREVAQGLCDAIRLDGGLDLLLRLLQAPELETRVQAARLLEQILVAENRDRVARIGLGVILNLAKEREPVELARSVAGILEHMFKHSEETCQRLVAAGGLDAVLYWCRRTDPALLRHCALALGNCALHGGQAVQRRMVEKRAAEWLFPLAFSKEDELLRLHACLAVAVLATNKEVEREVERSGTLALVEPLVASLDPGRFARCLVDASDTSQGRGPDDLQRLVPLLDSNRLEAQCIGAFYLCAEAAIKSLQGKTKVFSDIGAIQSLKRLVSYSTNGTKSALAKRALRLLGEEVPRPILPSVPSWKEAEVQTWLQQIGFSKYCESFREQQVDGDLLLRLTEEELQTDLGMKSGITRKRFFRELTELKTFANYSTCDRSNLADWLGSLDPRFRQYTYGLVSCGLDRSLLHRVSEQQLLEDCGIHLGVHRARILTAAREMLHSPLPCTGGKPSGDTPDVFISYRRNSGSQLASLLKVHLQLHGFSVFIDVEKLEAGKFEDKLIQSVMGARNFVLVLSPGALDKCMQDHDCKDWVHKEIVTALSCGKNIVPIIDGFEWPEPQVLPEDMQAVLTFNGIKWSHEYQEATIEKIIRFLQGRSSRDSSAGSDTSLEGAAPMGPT
Chain of Mitogen-activated protein kinase 7 (Homo sapiens) (Q13164 whole entry, looked up, the tested form may be a part): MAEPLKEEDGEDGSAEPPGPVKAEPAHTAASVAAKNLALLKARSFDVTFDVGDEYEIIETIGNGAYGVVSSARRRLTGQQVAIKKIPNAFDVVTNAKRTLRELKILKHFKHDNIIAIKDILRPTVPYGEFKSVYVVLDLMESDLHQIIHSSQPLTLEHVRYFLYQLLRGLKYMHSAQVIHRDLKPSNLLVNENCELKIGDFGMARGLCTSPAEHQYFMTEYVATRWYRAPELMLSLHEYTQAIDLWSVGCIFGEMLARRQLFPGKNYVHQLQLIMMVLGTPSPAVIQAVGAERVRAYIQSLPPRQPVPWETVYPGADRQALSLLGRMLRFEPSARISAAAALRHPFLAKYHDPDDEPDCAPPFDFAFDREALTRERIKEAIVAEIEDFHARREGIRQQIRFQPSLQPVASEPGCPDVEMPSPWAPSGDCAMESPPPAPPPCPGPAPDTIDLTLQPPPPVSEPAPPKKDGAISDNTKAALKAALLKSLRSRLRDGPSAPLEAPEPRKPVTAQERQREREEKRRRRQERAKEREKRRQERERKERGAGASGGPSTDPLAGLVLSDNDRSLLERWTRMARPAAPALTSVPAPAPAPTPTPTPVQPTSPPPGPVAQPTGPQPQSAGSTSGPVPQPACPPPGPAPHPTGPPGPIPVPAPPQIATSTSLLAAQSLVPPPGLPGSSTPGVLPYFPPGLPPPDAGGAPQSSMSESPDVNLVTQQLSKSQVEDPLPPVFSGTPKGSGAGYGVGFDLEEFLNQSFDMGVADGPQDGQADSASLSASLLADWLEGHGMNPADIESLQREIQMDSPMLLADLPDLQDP

Structure (SMILES): CN(C)CC(c1ccc(O)cc1)C1(O)CCCCC1 (stereo not given)
- red/green cell ratio (normalised) [1]: 1 (inactive)
- normalised cell number [1, 17]: 0.79
- normalised cell number [1, 18]: 0.79
- fold change [2, 19]: 0.982 (inactive) and 0.891 (inactive) and 0.889 (inactive)
- fold change [2, 20]: 0.639 and 1.05 and 1.37
- cell count [2, 21]: 9600 and 8680
- cell count [2, 22]: 9780 and 9740 and 9750
- z-score [3, 23]: -0.237 (inactive) and -0.203 (inactive)
- z-score [3, 24]: -0.123 and -0.139
- remaining NAD [4]: 10 nM (inactive)

Structure (SMILES): CC1(C)S[C@@H]2[C@H](NC(=O)COc3ccccc3)C(=O)N2[C@H]1C(=O)O
- inhibition [5]: 4.98%
- score [6]: 1.39
- rescue above control [7]: 1.16
- cytochrome c release ratio [8]: 0.65
- inhibition of aggregation [9]: 70.1%
- glutamate uptake change [10]: -6.22%
- inclusion score [11]: 2
- aggregation suppression score [12]: 0.899
- parasite load remaining [13]: 89.7% (inactive) and 64.4% (inactive) and 28.3% (inactive)
- viability [13]: 71.1% and 91.3% and 70.5%
- red/green cell ratio (normalised) [1]: 1.2 (inactive)
- normalised cell number [1, 17]: 0.81
- normalised cell number [1, 18]: 0.98
- fold change [2, 19]: 0.943 (inactive) and 0.879 (inactive)
- fold change [2, 20]: 0.921 and 0.998
- cell count [2, 21]: 11800 and 10100
- cell count [2, 22]: 12500 and 11500
- z-score [3, 23]: 0.0944 (inactive)
- z-score [3, 24]: 0.173
- remaining NAD [4]: 10 nM (inactive)
- luciferase signal [14]: 64 AU (inactive)
- z-score [15]: 0.895 (inactive)

Structure (SMILES): N=C(N)c1ccc(N=NNc2ccc(C(=N)N)cc2)cc1 (tested in a mixture with another compound)
- red/green cell ratio (normalised) [1]: 0.86 (inactive)
- normalised cell number [1, 17]: 1.06
- normalised cell number [1, 18]: 0.91
- fold change [2, 19]: 0.828 (inactive) and 0.804 (inactive)
- fold change [2, 20]: 1.35 and 1.21
- cell count [2, 21]: 6360 and 8020
- cell count [2, 22]: 7680 and 9970
- z-score [3, 23]: 6.02 (active)
- z-score [3, 24]: 5.36
- remaining NAD [4]: 10 nM (inactive)

Structure (SMILES): CN1CCN(C(c2ccccc2)c2ccc(Cl)cc2)CC1 (stereo not given)
- inhibition [5]: 9.79%
- score [6]: 1.32
- rescue above control [7]: 0
- cytochrome c release ratio [8]: 1.15
- inhibition of aggregation [9]: 65.4%
- glutamate uptake change [10]: 11.5%
- aggregation suppression score [12]: 0.963
- survival [16]: 1.83 (inactive)
- parasite load remaining [13]: 76% (inactive) and 58.1% (inactive)
- viability [13]: 93.1% and 88.3%
- red/green cell ratio (normalised) [1]: 1.15 (inactive)
- normalised cell number [1, 17]: 1.09
- normalised cell number [1, 18]: 1.26
- fold change [2, 19]: 0.825 (inactive) and 0.923 (inactive)
- fold change [2, 20]: 1.22 and 0.572
- cell count [2, 21]: 7440 and 10400
- cell count [2, 22]: 9010 and 11300
- z-score [3, 23]: 0.513 (inactive)
- z-score [3, 24]: 1.23
- remaining NAD [4]: 10 nM (inactive)
- luciferase signal [14]: 100 AU (inactive)

Structure (SMILES): CC(=O)[C@H]1CCC2C3CC=C4C[C@@H](OC(=O)CCC(=O)O)CC[C@]4(C)C3CC[C@@]21C (stereo not given in full)
- red/green cell ratio (normalised) [1]: 0.87 (inactive)
- normalised cell number [1, 17]: 1.07
- normalised cell number [1, 18]: 0.93
- fold change [2, 19]: 0.903 (inactive)
- fold change [2, 20]: 0.914
- cell count [2, 21]: 8450
- cell count [2, 22]: 9360
